Source: PubChem BioAssay AID1159580 (chemical genetic matrix, 2015)
Where “and” joins values, the source holds several entries; their conditions need not be identical. Equal entries are not always repeated. In all, about 5,500 compounds went through this assay and about 2,000 (36%) were called active. Another 18% or so got no clear call; they are omitted. Cut-off read from the data, not from the text of the source: active = normalized growth mostly below about 0.91 (no sharp cut-off); inconclusive = no clear call, values can overlap the other calls; inactive = mostly above about 0.92. This is one part of the list.

Assay: chemical genetic growth profiling, strain panel (AID 1159580);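 note: tested at 20 µM; growth read once vehicle control cultures reached saturation at 30 °C; 1 = growth at the plate median or of vehicle wells; lower values mean less growth of the strain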
Conditions: growth OD
[1] = S. cerevisiae deletion strains, locus YBR229C, strain ROT2, stronger effect = lower value
[2] = S. cerevisiae deletion strains, locus YDL101C, strain DUN1, stronger effect = lower value
[3] = S. cerevisiae deletion strains, locus YDR150W, strain NUM1, stronger effect = lower value
[4] = S. cerevisiae deletion strains, locus YEL061C, strain CIN8, stronger effect = lower value
[5] = S. cerevisiae deletion strains, locus YGR078C, strain PAC10, stronger effect = lower value
[6] = S. cerevisiae deletion strains, locus YHR030C, strain SLT2, stronger effect = lower value
[7] = S. cerevisiae deletion strains, locus YJR043C, strain POL32, stronger effect = lower value
[8] = S. cerevisiae deletion strains, locus YJR075W, strain HOC1, stronger effect = lower value
[9] = S. cerevisiae deletion strains, locus YLR039C, strain RIC1, stronger effect = lower value
[10] = S. cerevisiae deletion strains, locus YLR262C, strain YPT6, stronger effect = lower value
[11] = S. cerevisiae deletion strains, locus YMR307W, strain GAS1, stronger effect = lower value
[12] = S. cerevisiae deletion strains, locus YNL153C, strain GIM3, stronger effect = lower value
[13] = S. cerevisiae deletion strains, locus YPL055C, strain LGE1, stronger effect = lower value
[14] = S. cerevisiae deletion strains, locus YPL241C, strain CIN2, stronger effect = lower value
[15] = S. cerevisiae strains, strain wild type, stronger effect = lower value
[16] = S. cerevisiae deletion strains, locus YAL013W, strain DEP1, stronger effect = lower value
[17] = S. cerevisiae deletion strains, locus YCL061C, strain MRC1, stronger effect = lower value
[18] = S. cerevisiae deletion strains, locus YDL134C, strain PPH21, stronger effect = lower value
[19] = S. cerevisiae deletion strains, locus YHR087W, strain rtc3, stronger effect = lower value
[20] = S. cerevisiae deletion strains, locus YJL187C, strain SWE1, stronger effect = lower value
[21] = S. cerevisiae deletion strains, locus YLR058C, strain SHM2 (second series), stronger effect = lower value
[22] = S. cerevisiae deletion strains, locus YLR085C, strain ARP6, stronger effect = lower value
[23] = S. cerevisiae deletion strains, locus YML094W, strain GIM5, stronger effect = lower value
[24] = S. cerevisiae deletion strains, locus YMR219W, strain ESC1, stronger effect = lower value
[25] = S. cerevisiae deletion strains, locus YMR263W, strain SAP30, stronger effect = lower value
[26] = S. cerevisiae deletion strains, locus YNL298W, strain CLA4 (second series), stronger effect = lower value
[27] = S. cerevisiae deletion strains, locus YNL322C, strain KRE1, stronger effect = lower value
[28] = S. cerevisiae deletion strains, locus YNR030W, strain Alg12, stronger effect = lower value
[29] = S. cerevisiae deletion strains, locus YPR135W, strain CTF4, stronger effect = lower value

Measured: normalized growth

O=c1ccn([C@@H]2O[C@H](COP(=O)(O)OP(=O)(O)OP(=O)(O)O)[C@@H](O)[C@H]2O)c(=O)[nH]1
inactive: S. cerevisiae deletion strains, locus YBR021W, strain FUR4, stronger effect = lower value 1.06 | [1] 1.02 | S. cerevisiae deletion strains, locus YCL029C, strain bik1, stronger effect = lower value 0.999 | S. cerevisiae deletion strains, locus YDL035C, strain GPR1, stronger effect = lower value 1.02 | S. cerevisiae deletion strains, locus YDL074C, strain BRE1, stronger effect = lower value 1.04 | [2] 1.02 | S. cerevisiae deletion strains, locus YDL185W, strain tfp1, stronger effect = lower value 0.974 | S. cerevisiae deletion strains, locus YDL192W, strain arf1, stronger effect = lower value 0.991 | S. cerevisiae deletion strains, locus YDR101C, strain arx1, stronger effect = lower value 1.03 | [3] 1.02 | S. cerevisiae deletion strains, locus YDR162C, strain NBP2, stronger effect = lower value 1.01 | S. cerevisiae deletion strains, locus YDR318W, strain mcm21, stronger effect = lower value 1 | S. cerevisiae deletion strains, locus YDR388W, stronger effect = lower value 0.988 | S. cerevisiae deletion strains, locus YDR502C, strain sam2, stronger effect = lower value 0.993 | [4] 1.01 | S. cerevisiae deletion strains, locus YER110C, stronger effect = lower value 0.954 | S. cerevisiae deletion strains, locus YER155C, strain BEM2, stronger effect = lower value 1.02 | S. cerevisiae deletion strains, locus YER167W, strain BCK2, stronger effect = lower value 1.02 | S. cerevisiae deletion strains, locus YGL078C, strain dbp3, stronger effect = lower value 0.984 | S. cerevisiae deletion strains, locus YGL086W, strain mad1, stronger effect = lower value 0.996 | S. cerevisiae deletion strains, locus YGL248W, strain PDE1, stronger effect = lower value 1.02 | [5] 1.02 | S. cerevisiae deletion strains, locus YGR135W, strain pre9, stronger effect = lower value 0.946 | S. cerevisiae deletion strains, locus YGR252W, strain gcn5, stronger effect = lower value 0.975 | [6] 1.01 and 1.04 | S. cerevisiae deletion strains, locus YHR079C, strain IRE1 (second series), stronger effect = lower value 1 | S. cerevisiae deletion strains, locus YHR079C, strain IRE1, stronger effect = lower value 1.04 | S. cerevisiae deletion strains, locus YHR094C, strain hxt1, stronger effect = lower value 0.996 | S. cerevisiae deletion strains, locus YHR129C, strain ARP1, stronger effect = lower value 1.02 | S. cerevisiae deletion strains, locus YHR200W, strain rpn10, stronger effect = lower value 1 | S. cerevisiae deletion strains, locus YIL066C, strain RNR3, stronger effect = lower value 1.03 | S. cerevisiae deletion strains, locus YIL073C, strain SPO22, stronger effect = lower value 0.962 | S. cerevisiae deletion strains, locus YIL125W, strain kgd1, stronger effect = lower value 1.01 | S. cerevisiae deletion strains, locus YIR030C, strain dcg1, stronger effect = lower value 0.996 | S. cerevisiae deletion strains, locus YJL095W, strain BCK1, stronger effect = lower value 1.04 | S. cerevisiae deletion strains, locus YJL134W, strain LCB3, stronger effect = lower value 1.01 | S. cerevisiae deletion strains, locus YJL168C, strain set2, stronger effect = lower value 0.98 | S. cerevisiae deletion strains, locus YJL187C, strain SWE1 (second series), stronger effect = lower value 1.03 | [7] 1.04 | S. cerevisiae deletion strains, locus YJR066W, strain TOR1, stronger effect = lower value 1.01 | [8] 1 | S. cerevisiae deletion strains, locus YKL009W, strain mrt4, stronger effect = lower value 0.979 | S. cerevisiae deletion strains, locus YKL068W, stronger effect = lower value 1.02 | S. cerevisiae deletion strains, locus YKL085W, strain MDH1 (second series), stronger effect = lower value 1.01 | S. cerevisiae deletion strains, locus YKL085W, strain MDH1, stronger effect = lower value 1.01 | S. cerevisiae deletion strains, locus YKR001C, strain vps1, stronger effect = lower value 0.99 | [9] 1.04 | S. cerevisiae deletion strains, locus YLR058C, strain SHM2, stronger effect = lower value 1.01 | S. cerevisiae deletion strains, locus YLR102C, strain apc9, stronger effect = lower value 1 | S. cerevisiae deletion strains, locus YLR113W, strain HOG1, stronger effect = lower value 1.05 | [10] 1.03 | S. cerevisiae deletion strains, locus YLR268W, strain sec22, stronger effect = lower value 0.988 | S. cerevisiae deletion strains, locus YLR330W, strain CHS5, stronger effect = lower value 1.01 | S. cerevisiae deletion strains, locus YLR342W, strain FKS1 (second series), stronger effect = lower value 1.03 | S. cerevisiae deletion strains, locus YLR371W, strain rom2, stronger effect = lower value 0.998 | S. cerevisiae deletion strains, locus YLR418C, strain cdc73, stronger effect = lower value 0.976 | S. cerevisiae deletion strains, locus YML016C, strain PPZ1, stronger effect = lower value 1.01 | S. cerevisiae deletion strains, locus YML032C, strain rad52, stronger effect = lower value 0.972 | S. cerevisiae deletion strains, locus YML124C, strain tub3, stronger effect = lower value 0.995 | S. cerevisiae deletion strains, locus YMR078C, strain ctf18, stronger effect = lower value 1 | S. cerevisiae deletion strains, locus YMR223W, strain ubp8, stronger effect = lower value 0.977 | [11] 0.976 | S. cerevisiae deletion strains, locus YNL067W, strain RPL9B, stronger effect = lower value 1.04 | [12] 1.04 | S. cerevisiae deletion strains, locus YNL183C, strain NPR1, stronger effect = lower value 1.04 | S. cerevisiae deletion strains, locus YNL233W, strain BNI4, stronger effect = lower value 1.04 | S. cerevisiae deletion strains, locus YNL250W, strain rad50, stronger effect = lower value 0.989 | S. cerevisiae deletion strains, locus YNL271C, strain bni1, stronger effect = lower value 0.998 | S. cerevisiae deletion strains, locus YNL298W, strain CLA4, stronger effect = lower value 0.98 | S. cerevisiae deletion strains, locus YNL307C, strain MCK1, stronger effect = lower value 0.994 | S. cerevisiae deletion strains, locus YNR052C, strain pop2, stronger effect = lower value 0.995 | S. cerevisiae deletion strains, locus YOL012C, strain htz1 0.439 | S. cerevisiae deletion strains, locus YOL147C, strain pex11, stronger effect = lower value 0.99 | S. cerevisiae deletion strains, locus YOR061W, strain CKA2, stronger effect = lower value 1.01 | S. cerevisiae deletion strains, locus YOR069W, strain VPS5, stronger effect = lower value 1.01 | S. cerevisiae deletion strains, locus YOR136W, strain idh2, stronger effect = lower value 0.997 | S. cerevisiae deletion strains, locus YOR144C, strain elg1, stronger effect = lower value 0.992 | S. cerevisiae deletion strains, locus YOR184W, strain ser1, stronger effect = lower value 0.965 | S. cerevisiae deletion strains, locus YOR231W, strain MKK1, stronger effect = lower value 1.07 | S. cerevisiae deletion strains, locus YOR316C, strain cot1, stronger effect = lower value 1 | [13] 1.04 | [14] 0.998 | S. cerevisiae deletion strains, locus YPL256C, strain CLN2, stronger effect = lower value 1.03 | S. cerevisiae deletion strains, locus YPR119W, strain clb2, stronger effect = lower value 1 | S. cerevisiae deletion strains, locus YPR141C, strain kar3, stronger effect = lower value 1.01 | S. cerevisiae deletion strains, locus YPR163C, strain tif3, stronger effect = lower value 1.02 | S. cerevisiae deletion strains, locus YPR167C, strain met16, stronger effect = lower value 1 | S. cerevisiae deletion strains, strain wtn01, stronger effect = lower value 0.977 | [15] 1.01

Cc1onc(-c2ccccc2Cl)c1C(=O)Nc1ccc(S(=O)(=O)Nc2nccs2)cc1
inactive: [16] 1.01 | [1] 1.01 | [17] 0.985 | [2] 0.977 | [18] 0.976 | [3] 0.972 | [4] 1.01 | [5] 1.01 | [6] 0.982 | [19] 0.968 | [20] 1 | [7] 0.966 | [8] 1 | S. cerevisiae deletion strains, locus YKL190W, strain CNB1, stronger effect = lower value 0.989 | [9] 0.975 | [21] 0.982 | [22] 1.05 | [10] 0.97 | [23] 1.03 | [24] 0.999 | [25] 1 | [12] 0.98 | [26] 0.949 | [27] 0.995 | [28] 0.996 | S. cerevisiae deletion strains, locus YOL006C, strain TOP1, stronger effect = lower value 0.926 | [13] 1.05 | [14] 1.01 | [29] 0.932 | [15] 0.968

CSc1nc2ccc(NC(=O)c3c(-c4ccccc4)noc3C)cc2s1
active: [10] 0.787
inactive: [16] 0.971 | [1] 1.01 | [17] 0.99 | [2] 1.01 | [18] 1 | [3] 0.896 | [4] 1 | [5] 0.984 | [6] 0.897 | [19] 1 | [20] 1 | [7] 0.999 | [8] 1 | [9] 0.888 | [21] 0.996 | [22] 0.85 | [23] 0.974 | [24] 1 | [25] 0.945 | [11] 0.961 | S. cerevisiae deletion strains, locus YNL128W, strain TEP1, stronger effect = lower value 1 | [12] 1.01 | [26] 1 | [27] 0.998 | [28] 1 | [13] 0.926 | [14] 1 | [29] 0.921 | [15] 1.01

Cc1onc(-c2ccccc2Cl)c1C(=O)Nc1ccc2c(c1)OCO2
inactive: [16] 0.993 | [1] 1.02 | [2] 1 | [18] 0.985 | [3] 0.935 | [4] 1.01 | [5] 1 | S. cerevisiae deletion strains, locus YGR229C, strain SMI1, stronger effect = lower value 0.997 | [6] 1.08 | [19] 1.01 | [20] 1.01 | [7] 1.03 | [8] 1.01 | [9] 0.971 | [21] 1.02 | [22] 0.997 | [10] 0.99 | [23] 1.02 | [24] 1 | [25] 0.919 | [11] 1.01 | [12] 1 | [26] 1.04 | [27] 0.995 | [28] 1.03 | [13] 0.888 | [14] 1.01 | [29] 1.14
